# Experimental data: the supplement of paper PMC8728848
# Shown is part of a subset that was picked to be rich in the strongest signals.
# B1: Clec12b (Mus musculus), Q149M0 (protein)
# chain: MSDEVTYATLMLQDSARVRGNQDGNNLRKEGHPAQSSLWRGAALSLMTLCLVLVTGLVTLATMFLQVSNDINSDSEKLSQLQKSIHPQQDNLSESLNSSRKSLTEESLQSQISALLERQEQMATKLCKEFLIHASDHKCNPCPKTWQWYGNSCYYFSINEEKSWSDSRKDCIDKNATLVKIDSTEERDLLQSQLSLTFSFFWLGLSWNSSGRNWLWEDGSFPPPTLFSDKELASFNGSRDCAYFERGNIYASRCSAEIPWICEKTASLVKTEDLD
# Legend:
# Test in all cases: glycan array binding signal (z-score within array); higher = stronger binding
# Conditions in all cases: glycan notation: IUPAC condensed, linker removed
# Fuc(a1-2)Gal(b1-3)GalNAc = molecular target: Fuc(a1-2)Gal(b1-3)GalNAc
# Procedure, shortened: (§1)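 The binding signal is a Z-score computed within each array and averaged over linkers. Arrays of the same protein sequence at different concentrations or buffers were also averaged together. Data originate from 3228 arrays in the Consortium for Functional Glycomics database, kept only where the protein sequence was available.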
# [1] = molecular target: Fuc(a1-2)Gal(b1-3)GalNAc(a1-3)[Fuc(a1-2)]Gal(b1-4)GlcNAc
# Procedure, shortened: as §1
# [2] = molecular target: Fuc(a1-2)Gal(b1-3)GalNAc(b1-3)Gal(a1-4)Gal(b1-4)Glc
# Procedure, shortened: as §1
# [3] = molecular target: Fuc(a1-2)Gal(b1-3)GlcNAc(b1-2)Man(a1-3)[Fuc(a1-2)Gal(b1-3)GlcNAc(b1-2)Man(a1-6)]Man(b1-4)GlcNAc(b1-4)GlcNAc
# Procedure, shortened: as §1
# [4] = molecular target: Fuc(a1-2)Gal(b1-3)GlcNAc(b1-3)Gal(b1-4)Glc
# Procedure, shortened: as §1
# [5] = molecular target: Fuc(a1-2)Gal(b1-3)GlcNAc(b1-3)GalNAc
# Procedure, shortened: as §1
# [6] = molecular target: Fuc(a1-2)Gal(b1-3)[Fuc(a1-4)]GlcNAc(b1-2)Man(a1-3)[Fuc(a1-2)Gal(b1-3)[Fuc(a1-4)]GlcNAc(b1-2)Man(a1-3)]Man(b1-4)GlcNAc(b1-4)GlcNAc
# Procedure, shortened: as §1
# [7] = molecular target: Fuc(a1-2)Gal(b1-4)[Fuc(a1-3)]GlcNAc(b1-2)[Fuc(a1-2)Gal(b1-4)[Fuc(a1-3)]GlcNAc(b1-4)]Man(a1-3)[Fuc(a1-2)Gal(b1-4)[Fuc(a1-3)]GlcNAc(b1-2)Man(a1-6)]Man(b1-4)GlcNAc(b1-4)GlcNAc
# Procedure, shortened: as §1
# Fuc(a1-2)Gal6S(b1-4)Glc = molecular target: Fuc(a1-2)Gal6S(b1-4)Glc
# Procedure, shortened: as §1
# [8] = molecular target: Fuc(a1-2)Gal6S(b1-4)Glc6S
# Procedure, shortened: as §1
# [9] = molecular target: Fuc(a1-2)[Gal(a1-3)]Gal(b1-3)GalNAc(b1-3)Gal(a1-4)Gal(b1-4)Glc
# Procedure, shortened: as §1
# [10] = molecular target: Fuc(a1-2)[Gal(a1-3)]Gal(b1-4)GlcNAc(b1-2)Man(a1-3)[Fuc(a1-2)[Gal(a1-3)]Gal(b1-4)GlcNAc(b1-2)Man(a1-6)]Man(b1-4)GlcNAc(b1-4)GlcNAc
# Procedure, shortened: as §1
# [11] = molecular target: Fuc(a1-2)[GalNAc(a1-3)]Gal(b1-3)GlcNAc(b1-6)GalNAc
# Procedure, shortened: as §1
# [12] = molecular target: Fuc(a1-2)[GalNAc(a1-3)]Gal(b1-4)GlcNAc(b1-3)Gal(b1-4)GlcNAc
# Procedure, shortened: as §1
# [13] = molecular target: Fuc(a1-2)[GalNAc(a1-3)]Gal(b1-4)GlcNAc(b1-3)Gal(b1-4)GlcNAc(b1-3)Gal(b1-4)GlcNAc
# Procedure, shortened: as §1
# [14] = molecular target: Fuc(a1-2)[GalNAc(a1-3)]Gal(b1-4)GlcNAc(b1-6)GalNAc
# Procedure, shortened: as §1
# [15] = molecular target: Fuc(a1-2)[GalNAc(a1-3)]Gal(b1-4)[Fuc(a1-3)]GlcNAc
# Procedure, shortened: as §1
# Fuc(a1-3)GlcNAc = molecular target: Fuc(a1-3)GlcNAc
# Procedure, shortened: as §1
# Gal(a1-3)Gal(b1-3)GlcNAc = molecular target: Gal(a1-3)Gal(b1-3)GlcNAc
# Procedure, shortened: as §1
# [16] = molecular target: Gal(a1-3)Gal(b1-3)GlcNAc(b1-6)GalNAc
# Procedure, shortened: as §1
# Gal(a1-3)Gal(b1-4)GlcNAc = molecular target: Gal(a1-3)Gal(b1-4)GlcNAc
# Procedure, shortened: as §1
# Gal(b1-2)Gal = molecular target: Gal(b1-2)Gal
# Procedure, shortened: as §1
# [17] = molecular target: Gal(b1-3)GalNAc(a1-3)[Fuc(a1-2)]Gal(b1-4)GlcNAc
# Procedure, shortened: as §1
# [18] = molecular target: Gal(b1-3)GlcNAc(b1-3)Gal(b1-4)GlcNAc
# Procedure, shortened: as §1
# [19] = molecular target: Gal(b1-3)GlcNAc(b1-6)GalNAc
# Procedure, shortened: as §1
# Gal(b1-3)GlcNAc6S = molecular target: Gal(b1-3)GlcNAc6S
# Procedure, shortened: as §1
# [20] = molecular target: Gal(b1-3)[Fuc(a1-4)]GlcNAc(b1-2)Man
# Procedure, shortened: as §1
# [21] = molecular target: Gal(b1-3)[Fuc(a1-4)]GlcNAc(b1-2)Man(a1-3)[Gal(b1-3)[Fuc(a1-4)]GlcNAc(b1-2)Man(a1-6)]Man(b1-4)GlcNAc(b1-4)[Fuc(a1-6)]GlcNAc
# Procedure, shortened: as §1
# [22] = molecular target: Gal(b1-3)[GlcNAc(b1-6)]GalNAc
# Procedure, shortened: as §1
# [23] = molecular target: Gal(b1-4)GlcNAc(b1-2)[Gal(b1-4)GlcNAc(b1-6)]Man(a1-6)[Gal(b1-4)GlcNAc(b1-2)Man(a1-3)]Man(b1-4)GlcNAc(b1-4)[Fuc(a1-6)]GlcNAc
# Procedure, shortened: as §1
# [24] = molecular target: Gal(b1-4)GlcNAc(b1-3)Gal(b1-4)GlcNAc(b1-3)Gal(b1-4)GlcNAc(b1-3)Gal(b1-4)GlcNAc(b1-3)Gal(b1-4)GlcNAc(b1-2)Man(a1-3)[Gal(b1-4)GlcNAc(b1-3)Gal(b1-4)GlcNAc(b1-3)Gal(b1-4)GlcNAc(b1-3)Gal(b1-4)GlcNAc(b1-3)Gal(b1-4)GlcNAc(b1-2)Man(a1-6)]Man(b1-4)GlcNAc(b1-4)GlcNAc
# Procedure, shortened: as §1
binder,measurement,setting,value
B1,glycan array binding signal (z-score),Fuc(a1-2)Gal(b1-3)GalNAc,-0.451
same,glycan array binding signal (z-score),[1],0.211
same,glycan array binding signal (z-score),[2],-0.395
same,glycan array binding signal (z-score),[3],2.66
same,glycan array binding signal (z-score),[4],3.25
same,glycan array binding signal (z-score),[5],-0.484
same,glycan array binding signal (z-score),[6],2.58
same,glycan array binding signal (z-score),[7],2.82
same,glycan array binding signal (z-score),Fuc(a1-2)Gal6S(b1-4)Glc,0.808
same,glycan array binding signal (z-score),[8],-0.568
same,glycan array binding signal (z-score),[9],-0.052
same,glycan array binding signal (z-score),[10],0.853
same,glycan array binding signal (z-score),[11],4.57
same,glycan array binding signal (z-score),[12],-0.749
same,glycan array binding signal (z-score),[13],-0.115
same,glycan array binding signal (z-score),[14],0.308
same,glycan array binding signal (z-score),[15],-0.288
same,glycan array binding signal (z-score),Fuc(a1-3)GlcNAc,-0.323
same,glycan array binding signal (z-score),Gal(a1-3)Gal(b1-3)GlcNAc,5.35
same,glycan array binding signal (z-score),[16],-0.324
same,glycan array binding signal (z-score),Gal(a1-3)Gal(b1-4)GlcNAc,0.53
same,glycan array binding signal (z-score),Gal(b1-2)Gal,2.74
same,glycan array binding signal (z-score),[17],-0.587
same,glycan array binding signal (z-score),[18],-0.41
same,glycan array binding signal (z-score),[19],-0.588
same,glycan array binding signal (z-score),Gal(b1-3)GlcNAc6S,0.486
same,glycan array binding signal (z-score),[20],0.927
same,glycan array binding signal (z-score),[21],3.71
same,glycan array binding signal (z-score),[22],-0.137
same,glycan array binding signal (z-score),[23],0.226
same,glycan array binding signal (z-score),[24],0.028
